Screens: PubChem BioAssay, Sanford-Burnham Center for Chemical Genomics
CYP2C9 inh – human CYP2C9 inhibition. P11712. CYP2C9 Supersomes, luciferin-H conversion, luminescence. inhibition, % at 5 µM. 20% of 96,000 active;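 active = blocking of liver enzyme CYP2C9 beyond about 50% at 5 µM, limit read from the data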
PLAP activator – activates human placental alkaline phosphatase. purified PLAP enzyme, luminescent substrate read-out; stronger effect = higher value. 1.2% of 96,000 active. AID 696. activation fold at 20 µM; in the data active = activation fold above about 2
CYP2C19 inhib – inhibitors of human CYP2C19; P33261; CYP2C19 Supersomes, luciferin-H EGE luminescence, 30 min; inhibition, % at 5 µM; 21% of 96,000 active;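 active = CYP2C19 inhibition above a set limit at 5 µM in the primary screen, cut at about 50% in these data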;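 also: plate controls were negative control wells for no effect and 2.5 mM tranylcypromine positive control for full effect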
Target sequence (P33261 whole entry, looked up): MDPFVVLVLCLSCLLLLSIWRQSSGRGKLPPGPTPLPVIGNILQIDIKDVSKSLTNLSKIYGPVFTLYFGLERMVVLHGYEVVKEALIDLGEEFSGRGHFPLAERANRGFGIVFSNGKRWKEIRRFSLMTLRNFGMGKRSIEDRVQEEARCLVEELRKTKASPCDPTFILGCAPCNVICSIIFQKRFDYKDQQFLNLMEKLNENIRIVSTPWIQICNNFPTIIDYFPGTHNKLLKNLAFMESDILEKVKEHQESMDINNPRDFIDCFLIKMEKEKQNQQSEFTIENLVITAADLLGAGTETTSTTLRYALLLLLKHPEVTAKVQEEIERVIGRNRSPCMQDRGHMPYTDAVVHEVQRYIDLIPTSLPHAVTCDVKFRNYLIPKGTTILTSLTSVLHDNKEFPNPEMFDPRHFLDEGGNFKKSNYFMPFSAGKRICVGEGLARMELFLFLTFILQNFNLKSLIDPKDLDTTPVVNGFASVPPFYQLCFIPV
CYP2C19 act – cytochrome P450 2C19 (human) activation | P33261 | recombinant CYP2C19, luciferin-H EGE luminescence; stronger effect = higher value; 0 = fully inhibited enzyme, 1 = untreated enzyme | activation factor at 5 µM | 96,000 tested, under 10 active;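 active = activation factor of at least 2 at 5 µM in the primary screen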;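 also: 0 = wells with 2.5 mM tranylcypromine and 1 = vehicle-only wells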
CYP2C9 activ – CYP2C9 (human) activation | activation factor at 5 µM | 1.4% of 96,000 active | AID 1024 | recombinant CYP2C9, luciferin-H conversion, luminescence; stronger effect = higher value; factor 1 = untreated enzyme, 0 = blocked | P11712;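 active = activation factor of 2 or more for CYP2C9 at a 5 µM dose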;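 also: 0 = sulfaphenazole-blocked wells and 1 = vehicle-only wells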
An asterisk follows results filed as active. Rows were chosen to be rich in hits. Some 31% of all compounds tested hit in one or more screens of this group.

How did CCn1nnnc1SCC(=O)c1cccc(OC)c1 do in these assays?
CYP2C9 inh: 42; PLAP activator: 1.2; CYP2C19 inhib: 76*; CYP2C19 act: 0.2; CYP2C9 activ: 0.6

What do the screens show for `NCCCN1CCOCC1`?
CYP2C9 inh: -3; PLAP activator: 1; CYP2C19 inhib: 5; CYP2C19 act: 1; CYP2C9 activ: 1

Results for CCC(=O)N1CCc2cc(S(=O)(=O)CCC(=O)NCc3ccc4c(c3)OCO4)ccc21 ?
CYP2C9 inh: 29; PLAP activator: 0.9; CYP2C19 inhib: 23; CYP2C19 act: 0.8; CYP2C9 activ: 0.7

How did CN1CCN(c2ccc([N+](=O)[O-])cc2/C=N/NC(=O)c2ccc(F)cc2)CC1 do in these assays?
CYP2C9 inh: 58*; PLAP activator: 1.5; CYP2C19 inhib: 64*; CYP2C19 act: 0.4; CYP2C9 activ: 0.4

How did O=C(CSc1nnc(-c2cnccn2)n1Cc1ccco1)c1ccc(Cl)cc1 do in these assays?
CYP2C9 inh: 59*; PLAP activator: 0.8; CYP2C19 inhib: 27; CYP2C19 act: 0.7; CYP2C9 activ: 0.4

What do the screens show for `N/C(COc1ccc(C(=O)O)cc1)=N\O`?
CYP2C9 inh: -15; PLAP activator: 1.1; CYP2C19 inhib: -18; CYP2C19 act: 1.2; CYP2C9 activ: 1.1

How did O=C(COC(=O)c1ccccn1)NCCCc1ccccc1 do in these assays?
CYP2C9 inh: 16; PLAP activator: 0.9; CYP2C19 inhib: 38; CYP2C19 act: 0.6; CYP2C9 activ: 0.8

Results for CCOc1ccc(Br)cc1S(=O)(=O)Nc1nc(CN2CCOCC2)nc2sc(C)c(C)c12 ?
CYP2C9 inh: 30; PLAP activator: 1.2; CYP2C19 inhib: 17; CYP2C19 act: 0.8; CYP2C9 activ: 0.7

Results for CN(Cc1ccncc1)C1CC(=O)N(c2ccc(Cl)cc2)C1=O (stereo unspecified) ?
CYP2C9 inh: 94*; PLAP activator: 1; CYP2C19 inhib: 99*; CYP2C19 act: 0; CYP2C9 activ: 0.1

How did CCOC(=O)C1=C(C)NC(=O)NC1/C(C)=C/c1ccccc1 (stereo unspecified) do in these assays?
CYP2C9 inh: 69*; PLAP activator: 0.9; CYP2C19 inhib: 78*; CYP2C19 act: 0.2; CYP2C9 activ: 0.3

How did CCCCC(CC)C(=O)NCCCN1CCN(CCCNC(=O)C(CC)CCCC)CC1 (stereo unspecified) do in these assays?
CYP2C9 inh: 11; PLAP activator: 1.7; CYP2C19 inhib: 4; CYP2C19 act: 1; CYP2C9 activ: 0.9

Results for COc1ccc(N(CC(=O)NCc2cccc(OC)c2)S(=O)(=O)c2c(C)noc2C)cc1 ?
CYP2C9 inh: 64*; PLAP activator: 1; CYP2C19 inhib: 92*; CYP2C19 act: 0.1; CYP2C9 activ: 0.4

Results for Cc1ccc(-n2c(-c3cccc(C)c3)n[nH]c2=S)cc1 ?
CYP2C9 inh: 24; PLAP activator: 1.8; CYP2C19 inhib: 38; CYP2C19 act: 0.6; CYP2C9 activ: 0.8

What do the screens show for `CCOc1ccc2nc(NC(=O)CN3CCC(n4nnc5cc(C(F)(F)F)ccc54)CC3)sc2c1`?
CYP2C9 inh: -11; PLAP activator: 1; CYP2C19 inhib: -10; CYP2C19 act: 1.1; CYP2C9 activ: 1.1

How did Cc1cc(C(=O)CSc2nnnn2C)c(C)n1-c1cccc(F)c1 do in these assays?
CYP2C9 inh: 45; PLAP activator: 1.4; CYP2C19 inhib: 95*; CYP2C19 act: 0.1; CYP2C9 activ: 0.6

How did Cc1ccccc1Cn1c(C(C)O)nc2ccccc21 (stereo unspecified) do in these assays?
CYP2C9 inh: -3; PLAP activator: 1; CYP2C19 inhib: 59*; CYP2C19 act: 0.4; CYP2C9 activ: 1

How did COC(=O)C1=C(C)NC(C)=C(C(=O)OC)C1c1cc2cc(C)ccc2[nH]c1=O do in these assays?
CYP2C9 inh: 26; PLAP activator: 1.4; CYP2C19 inhib: 10; CYP2C19 act: 0.9; CYP2C9 activ: 0.7

Results for O=C(O)CCC(=O)Nc1ccc(C(=O)N2CCCCC2)cc1 ?
CYP2C9 inh: 15; PLAP activator: 1; CYP2C19 inhib: 15; CYP2C19 act: 0.8; CYP2C9 activ: 0.8

Results for Cn1c(SCC(=O)NCc2ccc(F)cc2)nc2ccccc21 ?
CYP2C9 inh: -214; PLAP activator: 0.9; CYP2C19 inhib: 30; CYP2C19 act: 0.7; CYP2C9 activ: 3.1*

Results for COc1cccc(NC(=O)CCCOc2cc(=O)n(C)c3ccccc23)c1 ?
CYP2C9 inh: 15; PLAP activator: 1.2; CYP2C19 inhib: 64*; CYP2C19 act: 0.4; CYP2C9 activ: 0.8
